Results from the supplement of paper PMC6555819.

system: VDR:RXRa (NR concentration 270 nM, RXRa partner concentration 90 nM); experiment: PBM binding z-score (relative to random genomic background probes); higher = stronger binding; sequences stand for … in GC…GCGATTGACAGCGTAGAATGAAGG
Method: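 Protein-binding microarray (Agilent 4x180K custom design, double-stranded 60-nt probes: 5' GC cap, 34-nt variable region, 24-nt constant primer region; full probe sequence given). Purified or IVT nuclear receptor:RXRα heterodimers (3:1 NR:RXRα, mostly 270:90 nM) or homodimers were incubated for 1 h in PBS with 2% milk and no ligand, then detected with Alexa488 antibodies. Fluorescence from o1-orientation probes (~5 replicates averaged) was converted to z-scores against 500 random hg19 background probes. Variable regions are seed direct-repeat (DR0–DR5) sites, all their single-nucleotide variants and half-site ablations.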

Row | Sequence | PBM binding z-score
1 | TGAATGAGGTTATAAGATCAGAGAACGTTGCAAA | 0.965
2 | CCGACTGGGGCAAAGTTTACCATACTCAGTACGA | 0.062
3 | CAAACTAGGTCACCGGAAGGTTAAAGTCCGCATG | 4.29
4 | AGAATGAGGTTAAGGTCAGGGAAACAGAATACAT | 3.82
5 | CAAACTCGGTCACCGGAAGGTCAAAGTCCGCATG | 4.77
6 | CCCACTGGGCCATCAGGTCATTGATATCAACGTT | 1.89
7 | ATATGTAGGTTAGCTGGGGTCATTTAGACTAGGC | 5.97
8 | TCATATAGGTAATACAGGTCAAAGTCGGCATCTA | 4.07
9 | GGAACGAGGGCAAGTTGATAACAGAGTTTGATGG | 0.906
10 | ACTAGTTGGTCAGCTGAGGTTACACACAATTCGG | 1.59
11 | AGTCAAAGTTCAACTAGGTAACGTAAGATATGCT | 4.61
12 | CAAACTAGGTCACCGGAAGGTCTAAGTCCGCATG | 3.1
13 | CGTCCAAGGTCAGCAGTTCAGTGAAAGCGACGTG | 3.56
14 | CATACAGGGTGAGCTAGGCCAGAGTAGGGACGGC | -0.189
15 | TCTATTAGTTGAAGGGTAACCGACGAGTCCGTTT | 1.2
16 | GCGACTGGGGCAAAGCGGGTTACCATAAGGTTGG | 0.145
17 | AATACAGGGTCATCGTAGGCCCGAGTACGCACAG | 4.95
18 | TCATGTAGATCAAGCAGGTTAAGAAAGCCTGAGT | 0.938
19 | ATATGTAGGTTAACGGTCATTCAGGTTGGTTCGC | 2.32
20 | AGAACGAGGGCAATGAGCTGATAGCACGGGTGGC | -0.0572

Row | Sequence | PBM binding z-score
21 | CGTCCAAGGTCAAAGGTCAGTGAGGAGATGACGG | 6.92
22 | ATATGTAGGTTAGCTGGGGTCATTAAGACTAGGC | 5.83
23 | TGAATGAGGTTAAAGATGAGGGAACGTGGCGTCG | 1.48
24 | GCGACTGGGGCATCAGCAGGTCACCATAACTTAA | 1.75
25 | ATCACTAGGTAAAGTTCAGTGAAAGATCGATAGA | 1.21
26 | TCTTCTAGATCAAGCAGGTTAAGAAAGCCTGAGT | 0.623
27 | AGAATGAGGTTAAGATCAGGGAAACAGAATACAT | 1.19
28 | CAAACTAGGTCAAGAGGTGAAAGTCCGCTTCCCG | 2.93
29 | ATCTCTAGGTAAGACGCAGTTCAGTGAAGAACGC | 0.101
30 | CTAACTAGGTCAAGAGGTCAAAGTCCGCTTCCCG | 6
31 | CCTAGTTGCTCAGGAGGTCACACACCGGATATGA | 3.76
32 | GCAGACAGGTGAAACGCAGGTAACCCAGGGTGGC | -0.517
33 | CATATAGGGTCAGCTAGGCCAGAGTAGGGACGGC | 3.7
34 | ATTAGTTGGTCAGCTGAGGTCACACACAATTCGG | 4.76
35 | CCGAGTAGGTTATGGGGCCTTCAGGCAACGGTGA | -0.408
36 | TCTAGCAGGCCAGAGGGTCAATCAAGAGGTACGG | 1.6
37 | ACTAGCAGGCCAAGTTTGGGTCTCTCAAACAAAG | -0.766
38 | CCTTACGGGTCACTCCAGGTTATAGCTTCGGAGT | 3.95
39 | ACTTACGGGTCAACGCGGTTATAGCACGCGTATA | 6.31
40 | ACTAGCAGGCCAGGGGTCACTCAAGATTAGTCCG | 4.42
